Experimental data: PubChem BioAssay (NCATS)
“And” between values parts separate entries of the source, which are not always exact repeats. Identical values can stand only once. Records with an inconclusive call do not appear. A structure can be active in one record and inactive in another. The source made the active and inactive calls. Calls come from the whole dose curve; as a rule, active = well fitted curve in the direction sought with a large enough effect; inconclusive = small, poorly fitted or top-dose-only effect, or another doubt; inactive = no such curve, though single readings can be large; an effect the other way counts as inactive or inconclusive.

What was measured:
[1] = biological target: Cytochrome P450 3A7 (Homo sapiens) (UniProt P24462); assay: Cytochrome P450 family 3 subfamily A member 7 (CYP3A7) small molecule antagonists: luciferase biochemical qHTS assay (AID 1963596); note: % is set by controls: 0 for no effect and ±100 for the full control effect; nearly all actives have a fitted effect of over 40% in size
Chain of Cytochrome P450 3A7 (Homo sapiens) (P24462 whole entry, looked up): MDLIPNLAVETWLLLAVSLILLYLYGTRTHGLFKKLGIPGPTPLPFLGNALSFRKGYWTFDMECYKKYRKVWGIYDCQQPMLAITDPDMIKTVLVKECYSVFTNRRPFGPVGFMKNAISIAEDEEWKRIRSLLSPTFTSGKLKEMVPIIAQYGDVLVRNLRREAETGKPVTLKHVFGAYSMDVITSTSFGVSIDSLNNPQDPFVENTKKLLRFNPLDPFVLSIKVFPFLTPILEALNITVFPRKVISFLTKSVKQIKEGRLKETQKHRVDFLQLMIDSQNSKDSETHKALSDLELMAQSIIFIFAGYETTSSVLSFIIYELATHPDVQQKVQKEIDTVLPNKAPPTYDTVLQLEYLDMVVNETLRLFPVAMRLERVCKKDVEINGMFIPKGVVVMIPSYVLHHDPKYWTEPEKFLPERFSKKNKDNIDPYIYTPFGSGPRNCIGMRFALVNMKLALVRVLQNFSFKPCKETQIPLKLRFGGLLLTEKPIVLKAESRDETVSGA
Outline: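 Luminescence read-out (relative luminescence units) after 20 min with detection reagent, which stops the reaction. Enzyme, proluciferin substrate and compound preincubated 10 min, RT; NADPH regeneration system then started 1 h reaction. Ketoconazole as positive control.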

[2] = Viability qHTS for spleen associated tyrosine kinase inhibitor (SYKi) naive MV4-11 cells (AID 1963823); note: nearly all actives have a fitted effect of over 40% in size; note: potency is the fitted concentration of half-maximal effect
Outline: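 Compounds were dispensed acoustically onto plates, MV4-11 cells (SYKi-naive) added at 500 per well, and plates incubated 72 hr at 37 C. CellTiter-Glo was added and luminescence measured after 10 min.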

[3] = Viability qHTS for spleen associated tyrosine kinase inhibitor (SYKi) drug resistant MV4-11 cells (AID 1963824); note: nearly all actives have a fitted effect of over 35% in size; note: potency is the fitted concentration of half-maximal effect
Outline: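 SYK-inhibitor-resistant MV4-11 AML cells were seeded at 500 per well onto compound and cultured 72 hours (37 °C, 5% CO2). CellTiter-Glo was then added, and after 10 min at room temperature, luminescence gave viability.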

[4] = Quantitative highthroughput screen to assess conditional lethalithy of NOMO1 cells grown in RPMI1640 with untreated serum (RPMI+s) (AID 1963876); note: nearly all actives have a fitted effect of over 35% in size; note: potency is the fitted concentration of half-maximal effect;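 for Viability: 100% = DMSO wells and 0% = empty wells without cells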
Outline: (§1)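 Each medium arm—HPLM with 10% dialyzed FBS, or RPMI1640 with 5 mM glucose and 10% untreated or dialyzed FBS—was screened against an 11-point, 3-fold compound titration for 48 h at 37 °C, with CellTiter-Glo luminescence as endpoint.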

[5] = Quantitative highthroughput screen to assess conditional lethalithy of NOMO1 cells grown in RPMI1640 with dialyzed fetal bovine serum (RPMI+ds) (AID 1963877); note: nearly all actives have a fitted effect of over 30% in size; note: potency is the fitted concentration of half-maximal effect;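 for Viability: series mostly up to about 46 µM; 100% = DMSO control wells and 0% = empty wells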
Outline: as §1

[6] = Quantitative highthroughput screen to assess conditional lethalithy of NOMO1 cells grown in Human Plasma-Like Medium with dialyzed fetal bovine serum (HPLM+ds) (AID 1963878); note: nearly all actives have a fitted effect of over 35% in size; note: potency is the fitted concentration of half-maximal effect;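 for Viability: 100% = DMSO wells and 0% = empty wells on each plate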
Outline: as §1

[7] = Quantitative highthroughput screen to assess conditional lethalithy of P12 Ichikawa cells grown in Human Plasma-Like Medium with dialyzed fetal bovine serum (HPLM+ds) (AID 1963879); details: Potency: viability; note: nearly all actives have a fitted effect of over 35% in size; note: potency is the fitted concentration of half-maximal effect; for Viability: series mostly up to about 46 µM
Outline: as §1

[8] = Quantitative highthroughput screen to assess conditional lethalithy of P12 Ichikawa cells grown in RPMI1640 with dialyzed fetal bovine serum (RPMI+ds) (AID 1963880); details: Potency: P12-Ichikawa viability; note: nearly all actives have a fitted effect of over 35% in size; note: potency is the fitted concentration of half-maximal effect;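 for Viability: 100% = DMSO wells and 0% = empty wells on each plate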
Outline: as §1

[9] = Quantitative highthroughput screen to assess conditional lethalithy of SEM cells grown in Human Plasma-Like Medium with dialyzed fetal bovine serum (HPLM+ds) (AID 1963882); note: nearly all actives have a fitted effect of over 35% in size; note: potency is the fitted concentration of half-maximal effect; for Viability: series mostly up to about 46 µM
Outline: as §1

[10] = Quantitative highthroughput screen to assess conditional lethalithy of SEM cells grown in RPMI1640 with unreated serum (RPMI+s) (AID 1963883); note: nearly all actives have a fitted effect of over 35% in size; note: potency is the fitted concentration of half-maximal effect;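 for Viability: 100% = DMSO wells and 0% = empty wells without cells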
Outline: as §1

[11] = Quantitative highthroughput screen to assess conditional lethalithy of SEM cells grown in RPMI1640 with dialyzed fetal bovine serum (RPMI+ds) (AID 1963884); note: nearly all actives have a fitted effect of over 35% in size; note: potency is the fitted concentration of half-maximal effect;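 for Viability: series mostly up to about 46 µM; 100% = DMSO control wells and 0% = empty wells without cells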
Outline: as §1

[12] = Cellular viability qHTS for adrenocortical cancer (ACC) cell line SW-13 (AID 1963989); details: SW-13 ACC cells viability, CellTiter-Glo, 48 h; activity (max response): stronger effect = lower value;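 note: cells grown in serum-free medium with ITS supplement; % is set by controls: 0 for no effect and ±100 for the full control effect; nearly all actives have a fitted effect of over 65% in size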
Outline: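 Viability was read as CellTiter-Glo luminescence after 48 h compound treatment (up to 46 uM final) of SW-13 cells grown serum-free; titration curves were fit with a four-parameter logistic model to give IC50 and efficacy.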

[13] = Quantitative highthroughput screen to assess conditional lethalithy of P12 Ichikawa cells grown in RPMI1640 with untreated serum (RPMI+s) (AID 1963881); details: Potency: viability; note: nearly all actives have a fitted effect of over 35% in size; note: potency is the fitted concentration of half-maximal effect;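 for Viability: series mostly up to about 46 µM; 100% = DMSO wells and 0% = empty wells without cells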
Outline: as §1

[14] = Cellular viability qHTS for adrenocortical cancer (ACC) cell line NCI-H295R (AID 1963990); note: nearly all actives have a fitted effect of over 60% in size; note: potency is the fitted concentration of half-maximal effect
Outline: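 CellTiter-Glo ATP luminescence, read 48 h after compound addition, measured viability of NCI-H295R adrenocortical cells grown serum-free with ITS. Final concentrations spanned up to 46 uM. Data normalized to DMSO and doxorubicin, fitted for IC50 and maximal response.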

Cc1coc2c1C(=O)C(=O)c1c-2ccc2c1CCCC2(C)C
active: Potency [2] 1.86 µM | Potency [3] 1.86 µM
inactive: Potency [1] | Potency [4] | Potency [5] | Potency [6] | Potency [7] | Potency [8] | Potency [9] | Potency [10] | Potency [11] | activity (max response) [12] 2.82%

O=C(O)c1cn(-c2ccc(F)cc2)c2cc(N3CCNCC3)c(F)cc2c1=O
inactive: Potency [1] | Potency [2] | Potency [3] | Potency [4] | Potency [5] | Potency [6] | Potency [7] | Potency [8] | Potency [13] | Potency [9] | Potency [10] | activity (max response) [12] -4.38% and 8.16%

CN[C@@H](C)C(=O)N[C@H]1CN(C(=O)CC(C)C)CC[C@H]2CC[C@@H](C(=O)NC(c3ccccc3)c3ccccc3)N2C1=O
active: Potency [3] 5.8 µM and 2.35 µM | Potency [4] 1.32 µM | Potency [5] 2.64 µM | Potency [6] 1.05 µM | Potency [7] 8.33 µM | Potency [8] 11.8 µM | Potency [13] 8.33 µM
inactive: Potency [1] | Potency [2] | activity (max response) [12] -12.1% | Potency [14]

COc1ccc(C2(C#N)CCC(C(=O)O)CC2)cc1OC1CCCC1 (stereo not drawn)
inactive: Potency [1] | Potency [2] | Potency [3] | Potency [4] | Potency [5] | Potency [6] | Potency [7] | Potency [8] | Potency [13] | Potency [9] | Potency [10] | Potency [11] | activity (max response) [12] 2.89% | Potency [14]

CC[C@H](NC(C)C)[C@H](O)c1ccc(O)c2[nH]c(=O)ccc12
inactive: Potency [1] | Potency [3] | Potency [4] | Potency [5] | Potency [6] | Potency [8] | Potency [13] | Potency [9] | Potency [10] | Potency [11] | activity (max response) [12] 3.1% and 13.3% | Potency [14]
inactive and 525 nM (active): Potency [2]

CN(C)c1cc(NC(=O)CNC(C)(C)C)c(O)c2c1C[C@@H]1C[C@H]3[C@H](N(C)C)C(=O)C(C(N)=O)=C(O)[C@@]3(O)C(=O)C1=C2O
inactive: Potency [1] | Potency [2] | Potency [3] | Potency [4] | Potency [5] | Potency [6] | Potency [8] | Potency [13] | Potency [9] | Potency [10]

COc1c(N2CCNC(C)C2)c(F)cc2c(=O)c(C(=O)O)cn(C3CC3)c12 (stereo not drawn)
inactive: Potency [1] | Potency [4] | Potency [5] | Potency [6] | Potency [7] | Potency [13] | activity (max response) [12] -4.21% and 1.72% | Potency [14]
active: Potency [2] 18.6 µM | Potency [3] 14.8 µM | Potency [9] 0.743 µM | Potency [11] 0.662 µM

Cc1cnc(NC(=O)C2=C(O)c3ccccc3S(=O)(=O)N2C)s1
inactive: Potency [1] | Potency [2] | Potency [3] | Potency [4] | Potency [5] | Potency [6] | Potency [7] | Potency [8] | Potency [13] | Potency [9] | Potency [11] | activity (max response) [12] 12.3% [middle of 4 runs] | Potency [14]

O=C(NC(Cc1cc(=O)[nH]c2ccccc12)C(=O)O)c1ccc(Cl)cc1 (stereo not drawn)
inactive: Potency [1] | Potency [2] | Potency [3] | Potency [4] | Potency [5] | Potency [6] | Potency [7] | Potency [8] | Potency [13] | Potency [9] | Potency [10] | Potency [11] | activity (max response) [12] 7.09% and -3.01% | Potency [14]

Cn1cnc([N+](=O)[O-])c1Sc1ncnc2nc[nH]c12
inactive: Potency [1]
active: Potency [2] 5.9 µM | Potency [3] 2.15 µM and 2.35 µM | Potency [4] 6.62 µM | Potency [5] 5.26 µM | Potency [6] 2.64 µM | Potency [8] 5.9 µM | Potency [14] 3.98 µM and 8.2 µM and 5.62 µM

CCN[C@H]1C[C@H](C)S(=O)(=O)c2sc(S(N)(=O)=O)cc21
inactive: Potency [1] | Potency [2] | Potency [3] | Potency [4] | Potency [5] | Potency [6] | Potency [7] | Potency [8] | Potency [13] | Potency [10] | Potency [11] | activity (max response) [12] 3.89% and 5.72% | Potency [14]

Nc1cc(C(Cl)=C(Cl)Cl)c(S(N)(=O)=O)cc1S(N)(=O)=O
inactive: Potency [1] | Potency [2] | Potency [3] | activity (max response) [12] -17% and 6.7% | Potency [14]
active: Potency [4] 7.43 µM | Potency [5] 7.43 µM | Potency [6] 1.87 µM | Potency [7] 1.18 µM | Potency [13] 7.43 µM | Potency [9] 7.43 µM | Potency [10] 2.96 µM | Potency [11] 4.18 µM

CC(C)NCC(O)COc1ccc(COCCOC(C)C)cc1 (stereo not drawn)
inactive: Potency [1] | Potency [2] | Potency [3] | Potency [4] | Potency [5] | Potency [6] | Potency [7] | Potency [8] | Potency [9] | Potency [10] | Potency [11] | activity (max response) [12] 0.903% | Potency [14]
